Bioassay records: PubChem BioAssay, Sanford-Burnham Center for Chemical Genomics
CYP2C9 inhib = blockers of cytochrome P450 2C9 activity – biochemical, luminescence, ADME assay, primary screen. 96,000 tested, 20% active. inhibition, % at 5 µM. P11712. CYP2C9 Supersomes, luciferin-H conversion;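 active = blocking of liver enzyme CYP2C9 beyond about 50% at 5 µM, limit read from the data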
CYP2C19 activ = human CYP2C19 activators, primary screen, biochemical, luminescence. Cytochrome P450 2C19 (Homo sapiens), P33261. recombinant CYP2C19, luciferin-H EGE luminescence; hits give high values; 0 = fully inhibited enzyme, 1 = untreated enzyme. activation factor at 5 µM. 96,000 tested, under 10 active;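 active = activation factor of at least 2 at 5 µM in the primary screen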
Target sequence (P33261 whole entry, looked up): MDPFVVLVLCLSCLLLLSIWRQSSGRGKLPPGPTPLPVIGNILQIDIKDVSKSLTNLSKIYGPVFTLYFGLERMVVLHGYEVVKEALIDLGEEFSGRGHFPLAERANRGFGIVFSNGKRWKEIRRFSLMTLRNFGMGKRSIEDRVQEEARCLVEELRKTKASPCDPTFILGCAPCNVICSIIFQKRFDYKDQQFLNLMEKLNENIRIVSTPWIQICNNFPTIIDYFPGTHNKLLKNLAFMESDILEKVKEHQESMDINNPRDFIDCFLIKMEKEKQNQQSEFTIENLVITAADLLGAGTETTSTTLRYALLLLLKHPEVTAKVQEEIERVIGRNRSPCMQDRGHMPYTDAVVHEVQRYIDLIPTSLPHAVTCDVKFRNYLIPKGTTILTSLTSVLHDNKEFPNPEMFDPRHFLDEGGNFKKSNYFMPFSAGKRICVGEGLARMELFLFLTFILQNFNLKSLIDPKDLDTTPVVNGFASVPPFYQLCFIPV
CYP2C19 inhib = blockers of cytochrome P450 2C19 activity – biochemical, luminescence, ADME assay, primary screen | inhibition, % at 5 µM | AID 778, 2007 | CYP2C19 Supersomes, luciferin-H EGE luminescence, 30 min | P33261 | 96,000 tested, 21% active;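 active = CYP2C19 inhibition above a set limit at 5 µM in the primary screen, cut at about 50% in these data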
CYP2C9 act = human CYP2C9 activators, primary screen, biochemical, luminescence; 96,000 tested, 1.4% active; recombinant CYP2C9, luciferin-H conversion; hits give high values; factor 1 = untreated enzyme, 0 = blocked; Cytochrome P450 2C9 (Homo sapiens), P11712; activation factor at 5 µM; AID 1024, 2008;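 active = activation factor of 2 or more for CYP2C9 at a 5 µM dose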
Of the large screens only hits and unclear results are named; the others gave an inactive call. Only some compounds are listed: those with a hit (about 31% of all), similar ones and a draw of the others.

CCN(CC)CCCNS(=O)(=O)c1ccc(OC)cc1	none
O=C(Cc1cccs1)Nc1ccc(C(=O)O)cc1	none
Cn1ccnc1SCc1cn2cc(Br)ccc2n1	CYP2C19 inhib 65
Cc1csc2nc(CNS(=O)(=O)c3ccc4c(c3)CCCC4)cn12	CYP2C19 inhib 54.3, CYP2C9 act 2
CCOC(=O)C1CCN(C(=O)C2CC(=O)N(c3ccc(C)cc3)C2)CC1 (stereo not drawn)	none
COc1ccccc1NS(=O)(=O)c1ccc(O)cc1	CYP2C19 inhib 86, CYP2C9 act 2.3
COCCN(CC(=O)Nc1ccccc1)S(=O)(=O)c1ccc(S(=O)(=O)N2CCCC2)cc1	CYP2C9 inhib 73
O=C(O)CCCCCNC(=O)CCn1nnc2ccccc2c1=O	none
Cc1cc(C(=O)CN2C(=O)NC3(CCCc4ccccc43)C2=O)c(C)n1Cc1cccs1 (stereo not drawn)	none
Cn1c(=O)[nH]c(=O)c2c1nc(NCc1ccccc1)n2CCCc1ccccc1	none
O=C(NCc1ccco1)C(c1ccncc1)N(CCC1=CCCCC1)C(=O)Cn1nnc2ccccc21 (stereo not drawn)	CYP2C9 inhib 61.7, CYP2C19 inhib 50.8
Cc1ccc(-c2ccc(/C=C3\C(=O)ON=C3c3ccccc3)o2)c([N+](=O)[O-])c1	CYP2C9 inhib 100.4
CCN(CC)S(=O)(=O)c1cccc(C(=O)Nc2cc(C)cc(C)c2)c1	none
Cc1ccc(C(C(=O)NCc2ccco2)N(C(=O)CNC(=O)c2cccs2)c2ccc(C)cc2)cc1 (stereo not drawn)	none
CCSCc1nnc(SCC(=O)c2ccc(OC)cc2)n1C	CYP2C19 inhib 89.5
COC(=O)Cn1cnc2sc(C)c(S(=O)(=O)N3CCN(c4ccccc4OC)CC3)c2c1=O	CYP2C9 inhib 50.8
S=C(NCCSCc1ccccc1Cl)Nc1ccccc1	CYP2C19 inhib 96.2
CCOC(=O)C1CCCN(S(=O)(=O)c2cccc3cccnc23)C1 (stereo not drawn)	CYP2C19 inhib 80.7, CYP2C9 act 4.5
COc1ccccc1CNC(=O)CSc1nc(-c2ccccc2)cn1N	CYP2C9 inhib 87, CYP2C19 inhib 93
CN(CCCNC(=O)Cn1cc2c(n1)CCCC2)C1CCCCC1	none
Cc1ccc(-n2nc(C)c3c(C)cc(=O)[nH]c32)cc1	none
O=C(COc1ccccc1Cl)Nc1cc(Cl)ccc1Oc1ccccc1	none
CCCNC(=O)NCCc1c(C)[nH]c2ccccc12	CYP2C9 act 2.5
CCCOC(=O)CSC1=C(C#N)C(c2ccccc2Cl)CC(=O)N1 (stereo not drawn)	CYP2C9 inhib 96, CYP2C19 inhib 95
NC(=O)COC(=O)C(Cc1ccccc1)NS(=O)(=O)c1ccccc1F (stereo not drawn)	CYP2C19 inhib 58
COc1cccc(C(=O)Nc2ccc(N3CCN(S(C)(=O)=O)CC3)cc2)c1	none
O=C(CCc1ccc(S(=O)(=O)NCc2ccccc2)cc1)NCc1ccc2c(c1)OCO2	CYP2C9 inhib 76.2, CYP2C19 inhib 56.0
CCOC(=O)C1CCN(S(=O)(=O)c2ccc(OC)c(OC)c2)CC1	none
COc1ccc(NC(C)C(=O)Nc2ccc(C#N)cc2)cc1Cl (stereo not drawn)	CYP2C9 inhib 98, CYP2C19 inhib 100
CC(=O)Nn1c(-c2ccccc2)cc2ccccc21	none
O=C(c1ccc(-c2ccccc2)cc1)N1CCN(C(=O)c2ccco2)CC1	none
COc1cc(Br)c(C(C)NC(=O)c2ccc(C)cc2)cc1OC (stereo not drawn)	none
O=C1Nc2ccccc2/C1=C/C(=O)c1cccs1	CYP2C9 act 2.5
Cc1ccc(S(=O)(=O)N(C)c2ccc(C(=O)NCC3CCCO3)cc2)cc1 (stereo not drawn)	none
COc1ccc2cc3cc(C(=O)N4CCN(Cc5ccc6c(c5)OCO6)CC4)oc3nc2c1	CYP2C9 inhib 53
CC(NS(=O)(=O)c1ccccc1)C(=O)NCc1ccco1 (stereo not drawn)	none
COc1ccc(CN2CCCCC2C)c(C)c1C (stereo not drawn)	none
Cc1cccc(NC(=O)CC2S/C(=N/c3nccs3)N(C)C2=O)c1 (stereo not drawn)	CYP2C9 inhib 80, CYP2C19 inhib 54
COc1ccccc1N1CCN(C(=O)Cn2c(=O)[nH]c3ccsc3c2=O)CC1	none
COc1cccc(CNc2ccc(F)c(Cl)c2)c1	none
COc1ccc(Cn2c(CCCO)nc3ccccc32)cc1OC	CYP2C9 inhib 59, CYP2C19 inhib 91
Cc1ccc(-c2nc3cc(C)ccc3o2)cc1	CYP2C19 inhib 59
CCn1cc([N+](=O)[O-])c(C(=O)Nc2cc(C)on2)n1	none
COc1ccc(CCNS(=O)(=O)c2ccc(OC)cc2)cc1	CYP2C9 inhib 57, CYP2C19 inhib 65
C/C(N)=C(/C#N)C(=O)CSc1nnc(Cc2ccccc2F)n1N	none
CCOC(=O)c1c(N)n(CCOC(=O)c2cccs2)c2nc3ccccc3nc12	CYP2C9 inhib 84, CYP2C19 inhib 85
Cc1nnc(NC(=O)C2CCCN(S(=O)(=O)Cc3ccccc3)C2)s1 (stereo not drawn)	none
COCCN1CCn2c(nc3cc(NC(=O)c4ccc(OC)cc4)ccc32)C1	none
CCCOc1ccc(C(C)=O)cc1CSc1nc(O)cc(=O)[nH]1	CYP2C9 inhib 75
O=C(CSc1nnc(-c2cccs2)o1)c1cccs1	none
O=C(c1cc(C2CC2)on1)N1CCN(C(c2ccccc2)c2ccccc2)CC1	none
CCCCCCNC(=O)CCNC(=O)c1cc(OC)c(OC)c(OC)c1	none
COc1ccc(-n2c(COc3ccccc3)nnc2SCC(N)=O)cc1	CYP2C19 inhib 63
O=C(CSCc1cccc(Br)c1)N/N=C/c1ccc2c(c1)OCO2	CYP2C9 inhib 55
CCOC(=O)c1[nH]c(C)c(/C(O)=C2\C(=O)C(=O)N(CCN(C)C)C2c2ccco2)c1C (stereo not drawn)	none
O=C(NCCC1=CCCCC1)N[C@@H](Cc1ccccc1)C(=O)O	none
CC(SCc1ccccc1)C(=O)N/N=C/c1ccc2c(c1)OCO2 (stereo not drawn)	CYP2C9 inhib 92, CYP2C19 inhib 80
O=C(CCCn1c(=S)[nH]c2ccccc2c1=O)N1CCCCC1	CYP2C19 inhib 81
Cc1ccc(C)c2nc(SCC(=O)N3CCCc4ccccc43)c(C#N)cc12	none
Cc1cc2cc(CN(CC3CCCO3)C(=O)c3cnccn3)c(=O)[nH]c2cc1C (stereo not drawn)	none
O=C(O)c1cc(S(=O)(=O)N2CCCCC2)ccc1F	none
Cc1nn2c(N3CCN(C4CCCC4)CC3)cc(C(C)(C)C)nc2c1-c1ccccc1	none
CCOC(=O)C1CCN(C(=O)c2cnn3c(C)cc(C)nc23)CC1	none
COc1cc(-c2nnc(SC(C)C(=O)Nc3c(C)n(C)n(-c4ccccc4)c3=O)o2)cc(OC)c1OC (stereo not drawn)	none
COc1cc(C)ccc1NC(=O)c1ccc(S(=O)(=O)N2CCOCC2)cc1	CYP2C9 act 2.9
Cc1ccccc1Cn1ccc(NC(=O)c2cnn3cccnc23)n1	CYP2C9 inhib 50
Cc1sc2c(c1C)CN(Cc1ccncc1)CN2C(=O)c1ccco1	CYP2C9 inhib 91, CYP2C19 inhib 77
C=CCNC(=O)c1ccc(-c2nc(-c3ccc(Cl)c(Cl)c3)cs2)cc1	none
CC1(C)C(C=C(Cl)Cl)C1C(=O)N1CCN(c2ccccc2)CC1 (stereo not drawn)	none
Cc1noc(/C=C/N(C)C)c1S(=O)(=O)N1CCCC(C(=O)NCc2ccc(Cl)cc2)C1 (stereo not drawn)	CYP2C9 inhib 77
COc1ccc(CC(=O)NCc2nnc(SCC(=O)Nc3nccs3)n2-c2ccccc2)cc1	none
